Our source for the inhibition values is PubChem BioAssay.

Common to all, as to test: inhibition of PEG-3 promoter-driven reporter – cell-based, HeLa, luciferase, CREF/GAPDH counter-screen panel, dose response (AID 624167)
(In general: Counterscreens check selectivity or assay interference.)

Assay [1] has as its target PEG-3 (UniProt Q6IN02). The note with it: CREF/GAPDH counter-screens; HeLa PEG-Prom luciferase reporter, overnight, run 1, dose range 1, at 100 µM (top of the series) unless noted.
The target in assay [2] is PEG-3 (UniProt Q6IN02). The note with it: CREF/GAPDH counter-screens; HeLa PEG-Prom luciferase reporter, overnight, run 2, dose range 1, at 100 µM (top of the series) unless noted.
PEG-3, sequence (Q6IN02 whole entry, looked up): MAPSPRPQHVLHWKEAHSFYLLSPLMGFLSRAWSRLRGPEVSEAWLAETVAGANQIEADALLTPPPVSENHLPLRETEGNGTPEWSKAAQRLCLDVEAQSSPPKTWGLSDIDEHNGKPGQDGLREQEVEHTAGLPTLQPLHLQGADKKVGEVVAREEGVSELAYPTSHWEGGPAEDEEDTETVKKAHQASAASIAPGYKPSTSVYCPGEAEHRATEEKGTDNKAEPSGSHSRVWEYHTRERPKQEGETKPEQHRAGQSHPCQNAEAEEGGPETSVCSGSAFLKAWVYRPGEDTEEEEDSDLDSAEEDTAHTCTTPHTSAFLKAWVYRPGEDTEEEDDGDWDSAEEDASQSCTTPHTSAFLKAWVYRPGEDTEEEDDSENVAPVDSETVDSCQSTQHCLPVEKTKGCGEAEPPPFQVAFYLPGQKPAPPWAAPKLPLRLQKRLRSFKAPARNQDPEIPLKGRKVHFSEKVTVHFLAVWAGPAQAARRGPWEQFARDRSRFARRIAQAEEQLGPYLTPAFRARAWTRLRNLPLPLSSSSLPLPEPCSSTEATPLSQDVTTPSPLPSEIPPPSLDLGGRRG
Assay [3] deals with Rat fibroblasts (CREF). The note with it: CREF/GAPDH counter-screens; run 1, dose range 1, at 100 µM (top of the series).
Assay [4] relates to Rat fibroblasts (CREF). The note with it: CREF/GAPDH counter-screens; run 2, dose range 1, at 100 µM (top of the series).

For the compound `Cc1ccccc1OCC(=O)Nc1cccc(C(=O)O)c1`, the inhibition with PEG-3 [1] is 99.1%; with PEG-3 [2], 95.1%; with Rat fibroblasts (CREF) [3], 95.9%; in the assay on Rat fibroblasts (CREF) [4], 68.4%.

For the compound `COc1cc(Nc2c3ccccc3nc3ccccc23)cc(OC)c1OC`, the inhibition turned out to be 102% with PEG-3 [1], 102% in the assay with PEG-3 [2], 92.9% with Rat fibroblasts (CREF) [3] and 72.1% in the assay with Rat fibroblasts (CREF) [4].

As to `O=C(N/N=C/c1ccc(Cl)c([N+](=O)[O-])c1)c1cc(-c2ccc3c4c(cccc24)CC3)n[nH]1`, the inhibition with PEG-3 [1] is 95.1% [run 1, dose range 1, at 50 µM]; in the assay with PEG-3 [2] it was 93.6%; with Rat fibroblasts (CREF) [3] it was -4.6%; in the assay on Rat fibroblasts (CREF) [4], 4.99%.

As for `CCCN1CCc2c(sc(NC(=O)c3ccc(S(=O)(=O)N4CCN(C(=O)OCC)CC4)cc3)c2C(N)=O)C1`, the inhibition came out at 78.5% in the assay with PEG-3 [1] and 85.4% in the assay with PEG-3 [2].

Consider `COc1cc(OC)c(OC)cc1CCC(C)NCCC(c1ccccc1)c1ccccc1` (stereo not drawn), for which the inhibition with PEG-3 [1] is 100%; with PEG-3 [2] it was 96.7%.

Turning to `CCc1ccn2cc(-c3ccc4c(c3)OCO4)nc2c1`, the inhibition in the assay with PEG-3 [1] was 96%; with PEG-3 [2], 89.2%; with Rat fibroblasts (CREF) [3] it was -17.6%; with Rat fibroblasts (CREF) [4] it was 97.5%.

Regarding `Cc1ccc2nc(C)cc(Nc3ccc([N+](=O)[O-])cc3)c2c1`, the inhibition with PEG-3 [1] amounted to 102%; in the assay with PEG-3 [2] it was 101%; with Rat fibroblasts (CREF) [3], 98.1%; with Rat fibroblasts (CREF) [4], 98.9%.

With `O=C(NC1=C(NC2CCS(=O)(=O)C2)C(=O)c2ccccc2C1=O)c1ccccc1` (stereo not drawn), the results for the inhibition with PEG-3 [1] and with PEG-3 [2] were 102% and 99.7%, respectively.

As to `O=C(C(=O)N(Cc1ccccc1)Cc1ccccc1)c1c(-c2ccccc2)[nH]c2ccccc12`, the inhibition in the assay with PEG-3 [1] is 20.8%; with PEG-3 [2], 46.6%.

As to `C/C(=N\NC(=O)c1cc(C2CC2)nc2ccccc12)c1ccc(O)cc1O`, the inhibition with PEG-3 [1] was determined as 59.9%; with PEG-3 [2], 61.4%; in the assay with Rat fibroblasts (CREF) [3], 31.4%; in the assay on Rat fibroblasts (CREF) [4] it was 65.1%.

In the case of `O=C(Nc1ccc(S(=O)(=O)NC2=NCCCCC2)cc1)c1ccc([N+](=O)[O-])s1`, the inhibition came out at 102% with PEG-3 [1] and 101% with PEG-3 [2].

Consider `CCCCC(=O)NC(c1ccc(OC)cc1)c1ccc2cccnc2c1O` (stereo not drawn), for which the inhibition was determined as 73.4% with PEG-3 [1], 80.2% with PEG-3 [2], 35.2% in the assay on Rat fibroblasts (CREF) [3] and 28.7% with Rat fibroblasts (CREF) [4].

As to `CC(=O)c1cccc(NC(=O)c2cccc3c(-c4cccnc4)coc23)c1`, the inhibition amounted to 36.4% with PEG-3 [1] and 47% in the assay with PEG-3 [2].

As to `Cc1cc(Br)ccc1NC(=O)CN1C(=O)C2C3CC(c4ccccc4)C(C3)C2C1=O` (stereo not drawn), the inhibition worked out at 99.9% with PEG-3 [1] and 92.1% with PEG-3 [2].

With `CN(C)c1ccc(/C=N/NC(=O)c2nnn(-c3nonc3N)c2COc2ccc(F)cc2)cc1`, the inhibition was 2.41% with PEG-3 [1] and -13.2% with PEG-3 [2].

As to `CN(CCOc1ccc(Cl)cc1)C(=O)c1cc(-c2ccco2)nc2ccccc12`, the results for the inhibition in the assay with PEG-3 [1] and with PEG-3 [2] were 99.6% and 96.2%, respectively.

On to `O=C(Cn1ncc(Cl)c(Cl)c1=O)N1CCN(Cc2ccccc2)CC1`, for which the inhibition in the assay with PEG-3 [1] was 95.2%; with PEG-3 [2] it was 98.8%.

As to `COc1ccccc1Nc1nc(-c2sc(NC(=O)c3ccco3)nc2C)cs1`, the inhibition in the assay with PEG-3 [1] came to 38%; with PEG-3 [2] it was 52.5%; in the assay with Rat fibroblasts (CREF) [3] it was 35.4%; in the assay with Rat fibroblasts (CREF) [4] it was 40.3%.

Take `CC1CCCC(C)N1C(=C(Cl)Cl)C(=C1SCCS1)[N+](=O)[O-]` (stereo not drawn): the inhibition with PEG-3 [1] worked out at 50.8%; in the assay with PEG-3 [2] it was 68.9%.

Regarding `CCCC(=O)NC(c1ccc(C(C)C)cc1)c1ccc2cccnc2c1O` (stereo not drawn), the inhibition amounted to 95.6% with PEG-3 [1], 82.8% with PEG-3 [2], 17.4% with Rat fibroblasts (CREF) [3] and 7.77% in the assay on Rat fibroblasts (CREF) [4].

As to `CCOc1ccc(NC(=O)Nc2cccc(C(=O)O)c2)cc1`, the inhibition with PEG-3 [1] amounted to 98%; with PEG-3 [2] it was 94.6%; in the assay on Rat fibroblasts (CREF) [3] it was 91.9%; in the assay with Rat fibroblasts (CREF) [4], 94.1%.

For `Cc1nc(SCC(=O)Nc2nc3ccccc3s2)c(C#N)c(C)c1C`, the inhibition was determined as 95.4% in the assay with PEG-3 [1], 89% with PEG-3 [2], 97.8% in the assay on Rat fibroblasts (CREF) [3] and 97% with Rat fibroblasts (CREF) [4].

In the case of `Nc1ccc(-c2nc3ccc(C(=O)O)cc3s2)cc1`, the inhibition was 98.2% with PEG-3 [1], 98.9% with PEG-3 [2], 89.1% in the assay with Rat fibroblasts (CREF) [3] and 90.5% in the assay on Rat fibroblasts (CREF) [4].

Consider `O=C(Nc1ncc([N+](=O)[O-])s1)c1ccc2c(c1)OCO2`, for which the inhibition in the assay with PEG-3 [1] amounted to 96.1%; with PEG-3 [2], 89.6%; in the assay on Rat fibroblasts (CREF) [3] it was 91.5%; in the assay on Rat fibroblasts (CREF) [4], 91.7%.

On to `CCCS(=O)(=O)c1cnc(C2COc3ccccc3O2)nc1N` (stereo not drawn), for which the inhibition with PEG-3 [1] was 96.2%; with PEG-3 [2] it was 94.6%; with Rat fibroblasts (CREF) [3], 89.5%; with Rat fibroblasts (CREF) [4] it was 87.6%.

The term inhibition denotes the relative decrease from the control value, in per cent.
